The record followed here is PubChem BioAssay AID1508600 (Functional Genomics Laboratory (NCATS/FGL), 2020).

Among all 53,000 sequences or so, about 3,700 (7%) were called active. The full list was thinned out, with actives kept by preference. A number with no mark means an inactive call.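 Rule for the calls: active = gene knockdowns whose robust z-score for IL-1 alpha signal is at least 2 or at most -2, so actives lie on both sides; inactive = the rest.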

A short description of the experiment: Components of the Cytosolic LPS Sensing Pathway: Gene Identification via Genome-wide siRNA Screen.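 Note: robust z of the log signal after scaling to non-targeting control siRNA wells of the plate.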 The conditions noted are these: RAW264.7 macrophages, IL-1a HTRF, actives lie on both sides, screened at 100 nM (by protocol), cells primed 5 h with Pam3CSK4 first. An outline of the steps: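 RAW264.7; siRNA 100 nM final, RNAiMAX, 48h 37 degrees C; Pam3CSK4 5 h; LipidA + TransIT-TKO 24 h; IL-1a HTRF; CellTiter-Glo viability; robust z vs negative-control median.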
On the technique in general: In TR-FRET formats the signal depends on donor and acceptor labels being close together.
In the case of CGGUCUUUAUUACAUAAUCTT against Ptpro, the z-score is -0.757.
For GGAACAGCUGACCUACUUUTT against Ahi1 the value was 1.08.
To GCGGGAACCAUUUUUGUGATT against Cdh11 belongs -1.18.
Turning to GGCAUAAACCACUUCCAGCTT against Dedd2, the z-score was 0.342.
Regarding GGAUGCUUGUGCAAAGAUGTT against Anks1b, the z-score is 0.862.
To GGAACUUAAGAACUUUCUATT against Calb1 belongs 2.3 (active); to GGAAUGAAACCAAGUAUAATT against Calcb, 0.853.
To CCUAACAUAGUAUAGCCUUTT against Zfp868 belongs -0.0695; to GCCUCACUUUGCCAUGCAUTT against Pou4f1, -1.78.
With GCGAAACUUCCAGAUCUAGTT against Cnot11, the z-score is 2.14 (active).
To GGAUCUGGCGGUUACUAAGTT against Gm867 belongs 0.776; to GCUUCAUAUAGACAAAGCCTT against Epo, -0.625; to GCUGUAAACCGAAUCAAAGTT against Khdc4, 0.0586.
For CGCCAGCAGAACUCAAAUATT against Gm11992 the value was 0.623; for GGAUAUCAAAGACAAAGCATT against Vps53, -2.58 (active); for GCAGAUGCGCUUGGAACUUTT against Pde4b, 0.0658.
GGAGAGAGAUUUUCAAUAUTT against Gtdc1: the z-score was -0.41.
To GCUACCCAUGAGCUUUCGATT against S100a3 belongs 0.495; to GCACGAGAGUCUGAAGGAUTT against Mns1, -0.2; to GGGAUAAUAAUGUUGAUUGTT against Mrc1, -0.152.
To CCAAGUUAGUGGAUGAAUGTT against Ugt2b35 belongs -0.555.
Take GGAUUGUCAGAAAUCCUGATT against Adat2: the z-score was -1.22.
On to “GGCUAUUGUACAACUUAUATT against Pafah1b2”, for which the z-score was 2.1 (active).
Regarding GGCAUUGAAUUAAAGAUACTT against Myct1, the z-score is -1.06.
With GGACCUGGAUCUAUCCUACTT against Lrfn1, the z-score was -0.969.
To “GCUAGCCAUGGUUACCCACTT against Slc39a3” belongs -0.818; to GCCUUGACCUGAUUUCUACTT against Tas2r131, -0.525; to GGCAUUCAAACCUCUCGUGTT against Dcn, -0.921.
To CGAGCAUGCAUUCAAAGGATT against Lrrc3b belongs 1.33.
To GCAUCUCAAGACGAUGGAUTT against Akap8l belongs 2.3 (active).
In the case of GAAGGAAGAAUAUUGGCCCTT against Il17rd, the z-score is -1.88.
CCUUAUUACACACACCCUGTT against Gja3: the z-score is 0.398.
For GGAAGUAUUUCACAUGUGATT against Dctn1 the value was -0.299; for GGAAAGAGAACAUAAAAGATT against Pla2g4a, -0.995; for GGAGACCAAAAAGAAAUAATT against Cmas, 0.622.
For GUUCAUGUCUAUCCUGUCUTT against Hba-x the value was -2.45 (active); for GGUUCACUCCUGAUACCACTT against Ddo, 1.29; for CCACUGGACAGGAACAAAGTT against Rims1, -1.2.
To “GGUGUGUUCCCAACUGGUGTT against Olfr1124” belongs 2.04 (active).
Turning to GGCAUGUCCAAGGAAUACUTT against Snrpg, the z-score is -1.4.
For CCAAGCCUCCAAUGGUCAGTT against Stat6 the value was -0.623; for GGAGAGAGAUGAAAUUUGATT against Kif26b, 1.79.
On to CCUAAAUCCUGCUAGGCGUTT against Cbln1, for which the z-score is -1.03.
For GGAGACUGUGAUUGAGAUGTT against Rnf181 the value was -0.401; for GUUCAAGACGGAGAAGAGGTT against Gpr27, 3.03 (active).
For “GGGAUCAUUGCUGUCCUCUTT against Adora2b” the value was -1.33; for GGAUGGACUCUGUUCCUGUTT against Susd2, 0.956; for GCCGUUUGGUUUCGAACUUTT against Mboat2, 1.17.
To GGCAGAGAUGGUGUUGAUGTT against Col1a2 belongs -0.342; to GGACAAGAUUGUAUCUGCATT against Olfr1507, -0.56; to GGUCCUACAAAAAGAUGGATT against Mettl7b, -0.536.
Consider GCGAAUCAGCACUUAUGGATT against Cd2ap, for which the z-score is 2.65 (active).
For GCAACAAAUUUGAAUCAGATT against Chic2 the value was -0.185; for GGAAUUCAUCUGUGGUCUCTT against Trim50, -0.559.
Regarding GGUGUACGAUCUGACCAAGTT against Cyb5a, the z-score was 0.0756.
To GCUAACACAACGAGAGAAGTT against Ushbp1 belongs -2.39 (active).
For GGACAUGUGGAAAUGGAUATT against Arhgap4, the z-score was 1.97.
To GCUUUCUCUUAUGGAUCUATT against Olfr700 belongs 0.966; to CGUGAAGGAAACUUUUCAGTT against Prmt9, -1.45.
For GGGAGCAGAUUGAAACAGUTT against Eri2 the value was -0.546; for GGGAAUAAUCUACAAGCCATT against Ccdc121, 1.92.
To GGCCUGAGUAUAAAGUUAGTT against Wbp2 belongs 1.6; to GCAGCUACUACACCAACCATT against Dlx2, -2.46 (active).
Regarding GGAUCCUCUUGAUCAAGCUTT against Vps53, the z-score is -0.891.
For GCUAAGUGCUCGAAUCCGATT against Cnppd1 the value was -0.326; for GGCCAAGUUCCAUAUCACCTT against Eefsec, 0.46.
GGAAUGUUUCUUUAUCACATT against Slc35e4: the z-score was -0.837.
For GGUUAUUACGUAGUUGGUATT against Cd46 the value was 0.683.
